Records with an inconclusive call do not appear. Values without a mark were called inactive. Activity calls are given as the source filed them. Calls follow the shape of the dose curve; as a rule, active = well fitted cell-killing curve with a large enough effect in the repeat runs; inconclusive = weak or mixed curves, or effect the other way; inactive = flat fitted curve, though single readings scatter.
Assay: qHTS RealTime-Glo MT Cell Viability Assay in HEK293 cells - 0 hour (AID 1224880); also: nearly all actives have a fitted effect of over 45% in size; as to activity change, negative = cytotoxicity: top concentration of the series differs between compounds
Details: RealTime-Glo luminescence; series mostly up to 76.8 µM; activity change, negative = cytotoxicity: at the top concentration
From the text: U.S. Tox21 Program National Center for Advancing Translational Sciences [NCATS] NIH Chemical Genomics Center [NCGC] U.S. Environmental Protection Agency [EPA] National Institutes of Environmental Health Sciences [NIEHS] National Toxicology Program [NTP] U.S. Food and Drug Administration [FDA] Tox21 Assay Overview: Measure of cell viability is critical in the cell-base assay. Analysis of cell viability is necessary for the characterization of cell responses to cytotoxic drugs and environmental stress. A RealTime-Glo MT Cell Viability Assay to monitor cell viability in real time of continues cell culture during 40 hours of compound treatment was used to screen Tox21 10K library compounds in Hek293 cells. The RealTime-Glo MT Cell Viability Assay is a nonlytic, homogeneous, bioluminescent method to measure cell viability in real time using a simple, plate-based method. The assay involves adding NanoLuc luciferase and a cell-permeant prosubstrate to cells in culture. Viable cells reduce the proprietary prosubstrate to generate a substrate for NanoLuc luciferase. This substrate diffuses from cells into the surrounding culture medium, where it is rapidly used by the NanoLuc Enzyme to produce a luminescent signal. The signal correlates with the number of viable cells, making the assay well suited for cytotoxicity studies.
Tox21 Assay Protocol Summary: The mixture of Hek293 cell suspension and reagents were dispensed at 600cells/6 ul/well in 1536-well tissue culture treated black solid bottom plates using a Multidrop dispenser. After the assay plates were incubated at a 37 C/5% CO2 incubator for 5 hours, 23 nL of compounds dissolved in DMSO, positive and negative controls was transferred to the assay plate by a pintool work station. The plates were incubated at 37 C for 40 hours. The luminescence intensity were measured at 0h, 8h, 16h, 24h, 32h and 40h time points using ViewLux plate reader during compound treatment.
% is scaled to controls: 0 for no effect and ±100 for the full control effect; potency is read from the fitted curve at half-maximal effect.

Row | SMILES | activity change, negative = cytotoxicity | Potency
1 | CCCCCCCCS(=O)(=O)Cl | -0.131% | 
2 | CC(=O)Nc1c(I)cc(I)c(C(=O)O)c1I | -0.219% [at 35.3 µM] | 
3 | COc1ccc(CCN(C)CCCC(C#N)(c2cc(OC)c(OC)c(OC)c2)C(C)C)cc1OC (stereo not given) | -5.19% [at 35.3 µM] | 
4 | C[C@H](NC(CCc1ccccc1)C(=O)O)C(=O)N1CCC[C@H]1C(=O)O (stereo not given in full) | 2.76% [at 35.3 µM] | 
5 | O=c1cc(-c2ccccc2)oc2ccccc12 |  | inactive
6 | CC/C=C\CCOC(C)=O | -16.1% | 
7 | NS(=O)(=O)c1cc(C(=O)O)cc(N2CCCC2)c1Oc1ccccc1 | -4.53% [at 35.3 µM] | 
8 | COCCc1ccc(OCC(O)CNC(C)C)cc1 (stereo not given) |  | inactive
9 | O=C(O)CN(CCOCCOCCN(CC(=O)O)CC(=O)O)CC(=O)O | 4.27% [at 0.29 µM] | 
10 | O=C1CC2CC1C1CCCC21 (stereo not given) | 4.23% | 
11 | O=C1CCCC(=O)C1 | 7.86% | 
12 | CC(=O)OCC(=O)[C@@]1(O)CC[C@H]2[C@@H]3CCC4=CC(=O)CC[C@]4(C)[C@H]3C(=O)C[C@@]21C |  | 6.01 µM (active)
13 | CO[C@]12C[C@@H](COC(=O)c3cncc(Br)c3)CN(C)[C@@H]1Cc1cn(C)c3cccc2c13 | -13.6% [at 35.3 µM] | 
14 | CCCN(CCC)CCc1cccc2c1CC(=O)N2 | 24.3% [at 35.3 µM] | 
15 | Cc1nc2c([nH]1)c(=O)n(C)c(=O)n2Cc1ccco1 | 9.4% [at 35.3 µM] | 
16 | COC(=O)CCSCCC(=O)OC | 0.158% | 
17 | NS(=O)(=O)c1cc(C(=O)NN2C[C@H]3[C@H]4CCC(C4)[C@H]3C2)ccc1Cl | -7.97% [at 35.3 µM] | 
18 | CCCCCSCCCCC | 0.28% | 
19 | O=S(O)CO | 16.1% | 
20 | C=C(C)C(=O)OCCCCCCCC(C)C | -1.53% | 

Row | SMILES | activity change, negative = cytotoxicity | Potency
21 | CCN(Cc1ccncc1)C(=O)C(CO)c1ccccc1 (stereo not given) | 1.64% [at 35.3 µM] | 
22 | NC(=O)c1ccc([N+](=O)[O-])cc1 | 19.2% | 
23 | CCCCOCCOCCOCc1cc2c(cc1CCC)OCO2 |  | inactive
24 | CC(C)c1cc2c(cc1S(=O)(=O)O)[C@@]1(C)CCC[C@@](C)(C(=O)O)[C@@H]1CC2 | 2.99% [at 35.3 µM] | 
25 | CC(C)(C)c1ccc(O)c(O)c1 | 8.16% | 
26 | Nc1c2c(nc3ccccc13)CCCC2O (stereo not given) | -4.61% [at 35.3 µM] | 
27 | CC(=O)CC(C)C | 10.7% | 
28 | C[N+](C)(C)CCCCCC[N+](C)(C)C |  | inactive
29 | CC(=O)c1ccccc1O | 0.548% | 
30 | C=CCCCCCCCCC=O | -23.6% | 
31 | CCn1ccnc1CC1COc2ccccc2O1 (stereo not given) | 0.953% [at 35.3 µM] | 
32 | O=C[C@H](O)[C@@H](O)[C@H](O)[C@H](O)CO | 15.6% | 
33 | O=C1CCCN1C1CCCCC1 | 0.537% | 
34 | Nc1ccccc1S(=O)(=O)O | -2.14% | 
35 | O=C(CCCN1CCC(O)(c2cccc(C(F)(F)F)c2)CC1)c1ccc(F)cc1 | -0.599% [at 35.3 µM] | 
36 | C=C(C)CS(=O)(=O)O | -13% | 
37 | CCOC(=O)CC(C)=O | 8.09% | 
38 | CC(C)NCCCC1(C(N)=O)c2ccccc2-c2ccccc21 | -1.89% [at 35.3 µM] | 
39 | NC(=O)c1ccc(N)cc1 | -21.7% | 
40 | CC/C=C\CC/C=C/CO | 10.5% | 

Reference: PubChem BioAssay (Tox21)
